Screening results (PubChem BioAssay)
D2 PAM-1: potentiates the human D2 dopamine receptor allosterically. P14416. DiscoveRx D2 beta-arrestin cells, luminescence, 90 min; 100% = 57 uM dopamine signal. potentiation, % (concentration not given with the values). 0.23% of 360,000 active. AID 624464; in the data active = potentiation above about 50%; inconclusive = mostly about 30% to 49%
Target sequence (P14416 whole entry, looked up): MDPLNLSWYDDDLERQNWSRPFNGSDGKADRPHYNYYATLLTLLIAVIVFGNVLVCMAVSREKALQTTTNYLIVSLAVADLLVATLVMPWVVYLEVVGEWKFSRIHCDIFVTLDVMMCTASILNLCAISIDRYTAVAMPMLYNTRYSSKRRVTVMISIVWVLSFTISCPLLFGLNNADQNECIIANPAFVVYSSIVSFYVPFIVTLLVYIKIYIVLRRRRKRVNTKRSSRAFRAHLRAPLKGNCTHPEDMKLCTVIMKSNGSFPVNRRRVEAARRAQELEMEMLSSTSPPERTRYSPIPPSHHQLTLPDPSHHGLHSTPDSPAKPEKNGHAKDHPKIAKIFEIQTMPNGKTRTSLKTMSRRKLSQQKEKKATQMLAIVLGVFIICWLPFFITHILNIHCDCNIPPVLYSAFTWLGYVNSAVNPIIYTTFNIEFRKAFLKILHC
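D2 cells co-treated with compound plus 50 nM dopamine (EC20) for 90 min at 37 deg C to detect potentiation. Beta-arrestin recruitment was read as enzyme-fragment luminescence after 1 h at ambient temperature. Full response was set by 57 uM dopamine.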
D2 ag-1: agonists of human D2 dopamine receptor (beta-arrestin); AID 624465; DiscoveRx PathHunter D2 beta-arrestin, luminescence, 90 min; 100% = 57 uM dopamine signal; activation, % (concentration not given with the values); 0.084% of 360,000 active; P14416; in the data active = activation above about 40%; inconclusive = between about 15% and that limit
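Agonist mode: compounds alone added to overnight-plated D2 PathHunter cells for 90 min at 37 C, with 57 uM final dopamine (EC100) defining full response. Beta-arrestin recruitment detected by chemiluminescent reagent, read after 1 h at ambient temperature.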
D2 antagonist: antagonists of human D2 dopamine receptor; HEK293 TREx D2 cells, calcium flux, dopamine EC80; inhibition, % at 10 µM; 2% of 340,000 active; P14416; in the data active = inhibition above about 30%; inactive = below that, where a call was filed; note: 0% is about no effect
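Measurement of antagonist activity uses fluorescent calcium dye in inducible HEK293 T-REx D2 cells: 10 s baseline, compound addition with 180 s read, EC80 dopamine addition with a further 180 s read.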
D2 PAM-2: D2 dopamine receptor (human) potentiation; potentiation, % at 10 µM; 0.34% of 340,000 active; HEK293 T-REx D2, calcium flux, EC20 dopamine potentiation; AID 485347;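 active = potentiation over 3 SD above the plate norm, cut at about 30% in these data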; note: 0% is about no effect
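Using a no-wash calcium dye in inducible, force-coupled HEK293 Trex cells expressing D2, we tracked fluorescence each second for 180 s after compound, then for 180 s after EC20 dopamine to detect augmented signalling.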
D2 ag-2: activates the human D2 dopamine receptor; P14416; activation, % at 2 µM; HEK293 T-REx D2 cells, calcium flux agonist mode; AID 485358; 0.53% of 340,000 active;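 active = activation over 3 SD above normal in the single-dose calcium agonist read, cut at about 30% in these data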; note: 0% is about no effect
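Agonism scored from kinetic calcium signal (1 read/sec, 180 s) following compound pin transfer, after a 10 s baseline. Cells: HEK293 Trex line expressing inducible D2 receptor coupled to calcium, dye-loaded after overnight culture at 30 C.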
Starred values were filed as active, the others as inactive; ? = inconclusive; / = not tested or not shown. This is a sample that favours compounds with a hit; in the whole collection about 2.4% have one here.

SMILES	D2 PAM-1	D2 ag-1	D2 antagonist	D2 PAM-2	D2 ag-2
CCOC(=O)C(=NCCCN(C)C)NNc1cc(C(F)(F)F)ccc1Cl	-6	0	35*	-14	-1
O=C(CSc1nnc(C2CC2)n1Cc1ccccc1)c1ccc(S(=O)(=O)N2CCOCC2)cc1	6	1	46*	10	-3
Cc1cc(C(=O)NCCCn2ccnc2)sc1-c1ccccc1	-15	-2	47*	-29	0
N/C(=N\OC(=O)c1cccs1)c1ccc(Cl)cc1	?	50*	-7	-6	0
COc1ccc(NC(=O)c2cc(S(=O)(=O)N3CCCC3)c[nH]2)cc1	0	-30	-5	6	0
CCOC(=O)c1c(C)[nH]c(C)c1S(=O)(=O)NCC(=O)Nc1cccc(C#N)c1	/	/	/	/	0
Cc1cccc(OCC(=O)NCC2(N3CCN(C)CC3)CCCCC2)c1	/	/	/	-22	1
O=[N+]([O-])c1ccccc1S(=O)(=O)N(CC(O)CN1CCCCC1)c1ccccc1 (configuration not stated)	-8	-4	8	-8	0
COC(=O)N/N=C\c1cc2c(cc1Br)OCO2	-10	-6	-3	-11	-1
CC(C)(Cc1ccc(O)cc1)NC(=O)CC(=O)N=Nc1c(O)[nH]c2ccc(Br)cc12	-11	2	3	-16	31*
Cc1cc(S(=O)(=O)Nc2cc3c(cc2N2CCOCC2)n(C)c(=O)c(=O)n3C)ccc1F	/	/	/	13	-1
O=C(Nc1cccnc1)c1cc(-c2ccc(Cl)cc2Cl)on1	-2	3	35*	7	1
O=C(c1cc2c(s1)CCCC2)N1CCN(Cc2ccc3c(c2)OCO3)CC1	-39	-3	75*	-21	0
COc1ccc(C(=O)OCC(=O)c2ccc(C3CCCCC3)cc2)cc1	1	1	9	1	1
O=C(c1ccco1)N1CCCN(C(=O)c2ccco2)CC1	-2	0	13	4	1
Cc1ccc(C)c(OCCN2C(=O)NC3(CCc4ccccc4C3)C2=O)c1 (configuration not stated)	-27	-4	33*	-3	1
CCCCN(C)CCCNC(=O)Cn1ncc2c3ccccc3n(Cc3cc(C)ccc3C)c2c1=O	/	/	/	10	/
COC(=O)/C(=C/c1cccc([N+](=O)[O-])c1)NC(=O)c1ccc(OC)cc1	2	0	10	6	-1
CCC(C)NCCCCOc1ccc(Cl)cc1C (configuration not stated)	-26	-4	/	/	/
O=S(=O)(c1ccccc1)N1CCN(S(=O)(=O)N2CCCCC2)CC1	-5	2	38*	9	-1
CCOC(=O)c1c(C)c(-c2ccccc2)n(CC(=O)NC2CCCCCC2)c1C	/	/	/	/	1
CCCCNC(=O)C1CCC(Cn2c(=O)c3sccc3n(CC(=O)Nc3ccccc3)c2=O)CC1 (configuration not stated)	/	/	/	-7	/
COc1ccc(CC(=O)Nc2ccccc2C(=O)N2CCOCC2)cc1	-7	0	44*	-7	0
Nc1cc(N)cc(-c2nc3ccccc3[nH]2)c1	53*	6	27	3	-1
O=C(c1cc(F)ccc1F)C1CCCN(C(=O)CCc2cnccn2)C1 (configuration not stated)	-6	2	38*	-4	-2
SMILES	D2 PAM-1	D2 ag-1	D2 antagonist	D2 PAM-2	D2 ag-2
CCC(=O)N1CCc2cc(S(=O)(=O)N3CCCC3)ccc21	-3	-1	-23	-18	0
COc1cc2c(cc1OC)-c1cc(Nc3ccc4c(c3)OCCO4)nc(=O)n1CC2	2	0	-3	57*	-1
O=C(CCCCCN1C(=O)c2ccccc2C1=O)Nc1ccc(F)cc1	-20	1	34*	-8	0
COc1ccc(/C=C/c2nnc(NC(C)=O)s2)cc1	-6	-3	3	8	2
CCN(CC)CCCC(C)Nc1c2ccc(Cl)cc2nc2ccc(OC)cc12 (configuration not stated)	/	/	-1	1	7
O=[N+]([O-])c1cc(-c2nc(-c3ccccc3)no2)ccc1NCc1cccnc1	/	/	/	1	1
COc1ccccc1C(=O)N/N=C/C(C)=C/c1ccccc1	-29	3	75*	-13	0
Cc1ccccc1NC(=O)c1ccc(NC(=O)c2ccco2)cc1	-12	2	45*	-13	2
CC1(C)C(=O)NCCN1C(=O)CCC(=O)O	-20	0	-17	33*	0
O=C(CSc1ncccn1)NC(=O)c1ccccc1	8	-6	-10	34*	1
COc1ccc2sc(N(Cc3cccnc3)C(=O)C3COc4ccccc4O3)nc2c1 (configuration not stated)	/	/	/	-1	1
Cc1cc(C)cc(NC(=O)c2ccc3c(O)c(S(=O)(=O)c4ccccc4)c(=O)[nH]c3c2)c1	/	/	/	-6	/
CC1(c2ccc(OC(F)F)cc2)NC(=O)N(CC(=O)Nc2ccc(F)cc2)C1=O (configuration not stated)	0	-1	-4	7	19
Cc1nnc(NC(=O)C2CCN(S(=O)(=O)c3cc([N+](=O)[O-])ccc3Cl)CC2)o1	2	?	14	-5	-1
Cc1ccccc1NC(=O)c1ccc([N+](=O)[O-])o1	10	?	-12	11	-1
Cn1c(SCC(=O)Nc2ccc3c(c2)OCCO3)nnc1-c1ccccn1	3	0	-12	6	0
CCC(C(=O)Nc1ccc(C(=O)OC)cc1)n1nc(-c2ccc(C)cc2)c2c(c1=O)CCCC2 (configuration not stated)	/	/	/	-3	0
Cn1cccc1C(=O)OCC(=O)N1CC(=O)Nc2ccccc21	-22	-4	34*	2	2
O=S(=O)(Nc1cccc(S(=O)(=O)N2CCOCC2)c1)c1cccs1	-4	-2	10	-11	32*
COc1ccccc1N1CCN(CC(=O)N2N=CCC2c2ccccc2)CC1 (configuration not stated)	-22	-10	42*	-18	0
Cc1nc2c(C#N)c(C)[nH]n2c(=O)c1Cc1ccccc1	-11	0	17	0	0
CCCS(=O)(=O)c1c(S(=O)(=O)CCC)c2cc(C(C)(C)C)ccn2c1C(=O)c1ccc(C)cc1	/	/	/	-1	2
Cc1cc(C(=O)NCCN2CCN(c3cccc(Cl)c3)CC2)n(-c2ccccc2)n1	-8	-4	12	-5	-3
Cc1cc(NC(=O)CSCC(=O)Nc2cc(C(F)(F)F)ccc2N2CCCC2)no1	-19	-6	-3	4	0
Cc1cc(C)c2cc(C(=O)Nc3ccc(C)c(F)c3)[nH]c2c1	-35	3	39*	-27	0
